The list is not random: actives were taken first. Their share in the collection is about 9.3%.
VACV Venus inh: inhibitors of vaccinia virus (Venus reporter); Vaccinia virus Venus reporter expression, fluorescence; Potency, µM (highest dose often 36.5 µM), for the others: top-dose activity change, negative = inhibition, usual class: inhibitors; actives 0.46% (n = 330,000); AID 720580; calls by dose curve; tested in A549 cells; also: potency is read from the fitted curve at half-maximal effect; nearly all actives have a fitted effect of over 30% in size
VACV mCherry inh: inhibitors of vaccinia virus infection (mCherry reporter signal). Vaccinia virus mCherry reporter infection, fluorescence. Potency, µM (doses to about 36.5 µM), for inactives: at the top dose activity change, negative = inhibition, hits mostly inhibitors. actives 0.63% (n = 310,000). AID 720579; calls by dose curve; tested in A549 cells; also: potency is read from the fitted curve at half-maximal effect; nearly all actives have a fitted effect of over 35% in size
HCMV inh: human cytomegalovirus inhibition; actives 4.5% (n = 410,000); HFF cells, HCMV-luciferase reporter, 72 h; stronger effect = lower value; activity change, negative = inhibition, % at 57.5 µM; AID 1259415; in the data active = activity change below about -60%; inconclusive = no clear call, values can overlap the other calls; inactive = above about -39%
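Compounds were evaluated in HFFs infected with an HCMV luciferase reporter virus (MOI 1 PFU/cell). Luciferase in lysates collected 72 h post infection served as the replication measure.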
Sm TGR block: blocks Schistosoma mansoni thioredoxin glutathione reductase. Q962Y6. actives 3% (n = 360,000). Potency, µM (doses to about 114 µM), without a hit: at the highest dose activity change, negative = inhibition, usual class: inhibitors. purified TGR, DTNB reduction, TNB absorbance 405 nm; also: potency is read from the fitted curve at half-maximal effect; nearly all actives have a fitted effect of over 60% in size
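First, TGR (20 nM dispensed) and NADPH were mixed with compound. Second, a 15 min room-temperature incubation followed. Third, further NADPH and then DTNB were added to start the reaction. Finally, TNB absorbance was monitored kinetically.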
HCV inh: HCV inhibition; Huh7.5.1 HCVcc-Cre infection, luciferase reporter, 44 h; Potency, µM (doses to about 41.8 µM), for inactives: at the top dose activity change, negative = inhibition, hits mostly inhibitors; actives 3.4% (n = 340,000); also: potency is read from the fitted curve at half-maximal effect
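Compounds are dispensed onto cells plated 4 h earlier at 1,000 per well, with HCVcc-Cre virus (about 0.5 moi) added next. Following 44 h of culture, luminescent signal is measured for 15 sec after 15 min with substrate at room temperature.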
FMDV antiviral: foot and mouth disease virus antiviral activity | FMDV antiviral cell-based qHTS | Potency, µM (titrated, usually from 57.9 µM), for the others: at the highest dose activity change, negative = inhibition, actives largely listed as inhibitors | actives 1.2% (n = 410,000) | AID 1159524; calls by dose curve; tested in HEK293T cells; also: read-out not given here; potency is read from the fitted curve at half-maximal effect; nearly all actives have a fitted effect of over 45% in size
The depositor's hits bear a star; i = inactive; ? = inconclusive; . = no result shown; [ ] = another dose, or the depositor's remark. Unless noted, calls follow the shape of the dose curve; as a rule, active = well fitted curve in the direction sought with a large enough effect; inconclusive = small, poorly fitted or top-dose-only effect, or another doubt; inactive = no such curve, though single readings can be large; an effect the other way counts as inactive or inconclusive. % is scaled to controls: 0 for no effect and ±100 for the full control effect.

SMILES	VACV Venus inh	VACV mCherry inh	HCMV inh	Sm TGR block	HCV inh	FMDV antiviral
C#CC[N+]1(CC#Cc2ccccc2)CCCC1	-25.3%	.	-32.7	-29.7%	-9.6%	-28.6%
CCCCCCCn1c2c(c(=N)c3ccccc31)CCC2	?	?	-79.4*	7.7%	1.78µM*	5.01µM*
O=C(NC1=NC2CCCCC2N1)c1ccccc1 (configuration not stated)	-5.9%	i	-5.5	-4.2%	18.7%	12.6µM*
CCN(CC)C(=O)CSc1nc(N)c2c3c(sc2n1)CC(C)CC3 (configuration not stated)	-23.0%	?	56.3	-5.1%	-18.2%	5.4%
CCC(C)NC(=S)NNC(=O)c1ccncc1 (configuration not stated)	-10.2%	-1.6%	-22.0	-3.0%	15.2%	2.5%
O=C(O)CC12CC3CC(C1)CC(n1ncc(NCC4CCCO4)c(Cl)c1=O)(C3)C2 (configuration not stated)	.	.	28.3	39.8µM*	1.1%	-12.2%
CCOc1ccc(NC(=O)COC(=O)CSCC(=O)Nc2ccc(C)cc2C)cc1	.	.	0.0	8.3%	12.5%	8.8%
COc1cc(OC)cc(-c2c(-c3cccs3)c3cc(Br)ccc3n2C)c1	-10.3%	-11.5%	-4.7	?	?	-19.4%
C=CCN1C(=O)C2(OCCCO2)c2c(C)ccc(C)c21	-16.6%	i	-12.5	-0.4%	-1.6%	-17.1%
Cc1ccc(Cl)cc1N1CCN(S(=O)(=O)c2ccc3[nH]c4c(c3c2)CCCC4)CC1	1.7%	0.2%	-8.5	24.0%	.	-17.4%
CN1CCN(c2ccccc2NC(=O)c2ccc(N3CCCC3)c([N+](=O)[O-])c2)CC1	?	?	-17.8	1.0%	?	?
CCN(c1ccccc1)S(=O)(=O)c1nnc(NC(=O)c2cccs2)s1	-10.8%	-2.9%	-15.2	-5.2%	.	61.5%
CC(C(=O)N1CCN(c2ccccc2)CC1)c1ccc([N+](=O)[O-])cc1 (configuration not stated)	.	.	70.3	0.4%	4.0%	-13.0%
CCN=c1sc(C(=O)NCCc2ccccc2)cc(=O)n1CC	-25.6%	-27.6%	.	20µM*	-19.9%	?
CCOc1cc(C(c2c(C)[nH][nH]c2=O)c2c(C)[nH][nH]c2=O)cc(Cl)c1O	.	.	0.9	35.5µM*	3.9%	?
Cc1cc(-n2c(C)cc(C(=O)CCl)c2C)no1	?	-28.3%	-95.6*	8.91µM*	?	22.4µM*
COCCNC(=S)N/N=C/c1ccc(N2CCOCC2)cc1	-18.1%	-24.4%	-96.9*	-17.5%	-29.2%	-6.0%
CC(C)NC1=C(Cl)C(=O)c2ccccc2C1=O	?	?	?	28.2µM*	?	-0.7%
CCOCCCNC(=S)N1CCCN(c2nc3cc(C)cc(C)c3cc2C#N)CC1	-28.2%	?	13.6	-3.3%[57.1 µM]	11.2µM*	-10.0%
COCC(=O)OC1CCn2c1nc1c2C(=O)C(C)=C(NC(C)=O)C1=O (configuration not stated)	?	?	-79.2*	.	14.1µM*	10µM*
Cc1nn(C)c(C(=O)Nc2ccn(C34CC5CC(CC(C5)C3)C4)n2)c1[N+](=O)[O-]	?	-14.1%	-61.9*	-2.3%	7.9%	?
COC(=O)c1cc(NCc2ccc3c(c2)OCO3)ccc1N1CCOCC1	-10.3%	-12.3%	32.8	50.1µM*	-16.2%	-9.9%
COc1cccc(CNc2ccc(S(N)(=O)=O)cc2)c1OCc1ccccc1F	-20.3%	-6.8%	-26.5	1.4%	?	?
Cc1ccc(-c2cc(C(F)(F)F)n3nc(C(=O)NCCCn4ccnc4)cc3n2)cc1C	.	.	13.0	2.7%	5.01µM*	-13.4%
CCN1C(=S)SC(=O)C1=C1C=C(C)N(CCO)C(C)=C1	-17.0%	-1.5%	-67.9*	62.2%[11.4 µM]	-15.9%	.
CCCCC(=O)Nc1cccc(NC(=O)c2cccc(Br)c2)c1	.	.	-34.6	12.5%	11.2µM*	1.5%
